Laboratory results taken from PubChem BioAssay AID1626 (SRMLSC, 2009).
Hit rate of the full screen: of about 220,000 compounds, about 2,000 (0.91%) were called active. About 2% were inconclusive and are not listed. These entries were drawn from the full list. Entries with a potency or affinity are not part of this list. Unmarked numbers belong to inactive results. Cut-off read from the data, not from the text of the source: inconclusive = inhibition above about 80% without an active follow-up result; inactive = below that; test concentration not stated here.

Experiment: M. tuberculosis H37Rv growth inhibitors, H37Rv strain (AID 1626);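 note: bacteria incubated seven days before Alamar blue readout; 0% = bacteria only wells and 100% = bacteria with antibiotic wells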
Conditions: hits give high values, concentration not given here

Row | Compound | inhibition [%]
1 | COC(=O)c1ccc(-n2nnnc2SCc2nn[nH]n2)cc1 | -5.62
2 | Cn1c(N)c(C(=O)CSc2ncn[nH]2)c(=O)n(C)c1=O | -13.1
3 | Cc1nn2c(Nc3ccccc3)c3c(nc2c1-c1ccccc1)CCC3 | 7.77
4 | Cc1nn2c(NCCCN(C)C)c3c(nc2c1-c1ccccc1)CCCC3 | 10.8
5 | COc1ccc(Nc2c3c(nc4c(-c5ccccc5)c(C)nn24)CCC3)cc1 | 13.4
6 | Cc1nn2c(NCCN(C)C)c3c(nc2c1-c1ccccc1)CCC3 | -3.03
7 | COc1ccc(C(C)=O)cc1CSc1nnc(-c2ccncc2)n1C | -2.28
8 | Cn1c(-c2csc(-c3cccc(C(F)(F)F)c3)n2)n[nH]c1=S | 3.67
9 | Cc1ccc(C(=O)NCCSC2CCCCC2)cc1S(=O)(=O)Nc1ccccc1 | -1.4
10 | O=C(NCc1cccnc1)C(C(=O)c1ccc(F)cc1)n1ccccc1=O (stereo not given) | -8.48
11 | CCC(=O)NCCc1nc2ccccc2n1CC(=O)c1ccccc1 | -2.01
12 | C=CCn1c(=O)c2ccccc2n2c(SCC(=O)c3ccccc3)nnc12 | 6.67
13 | CCN(CC)CCOc1ccc(/C(=C(/Cl)c2ccccc2)c2ccccc2)cc1 | 41
14 | CN(C)CCOc1ccc(/C(=C(/CCCl)c2ccccc2)c2ccccc2)cc1 | 59.6
15 | CCCC(=O)Nc1ccc(C(=O)n2nnc3ccccc32)cc1 | -6.7
16 | COc1ccccc1N1CCN(c2cc(=O)n(Cc3ccc(F)cc3)c(=O)[nH]2)CC1 | 12.4
17 | O=S(=O)(c1cccs1)N1CCN(c2ccc(O)cc2)CC1 | -12.2
18 | Cc1ccc(CN(Cc2ccco2)C(=S)NCC(=O)NC2CC2)cc1 | 5.98
19 | CCc1nnc(NS(=O)(=O)c2ccc(NC(=O)c3cc4ccccc4oc3=O)cc2)s1 | 61.4
20 | CCc1nnc(NC(=O)c2ccc(OC)cc2)s1 | 2.91
21 | CCOc1ccccc1C(=O)Nc1nnc(CC)s1 | -4.9
22 | Cc1nc2ccc(NC(=O)c3ccc4ccccc4n3)cc2s1 | -4.06
23 | CCOC(=O)c1c(-c2ccccc2)csc1NC(=S)NC | 18.6
24 | O=C(Nc1ccccc1)c1ccc2ccccc2n1 | 8.34
25 | Cc1sc(NC(=O)c2cc3ccccc3oc2=O)c(C(=O)OC(C)C)c1-c1ccccc1 | -5.1

Row | Compound | inhibition [%]
26 | CCc1nnc(NC(=O)c2cc(C)nc3ccccc23)s1 | -1.08
27 | CN(C)CCCN(Cc1ccccc1)C(=S)Nc1ccc(OC(F)F)cc1 | 4.19
28 | Cc1cc(C)n(-c2nc3ccccc3nc2Nc2ccc3c(c2)OCO3)n1 | 13.5
29 | Cc1cccc(NC(=S)NCc2cccs2)c1C | 9.19
30 | Cc1ccnc(NS(=O)(=O)c2ccc(Cl)nc2)c1 | -4.15
31 | CCNC(=S)/N=C(/Nc1ccc(OC)cc1)Nc1nc(C)cc(C)n1 | -8.72
32 | CCc1nnc(NC(=O)c2c(OC)cccc2OC)s1 | -2.43
33 | CCc1nnc(NC(=O)c2ccncc2)s1 | -7.55
34 | CCC(CC)c1nnc(NC(=O)c2cc(-c3ccccc3)nc3ccccc23)s1 | 65.7
35 | CCC(CC)c1nnc(NC(=O)c2ccco2)s1 | -8.07
36 | CCSc1nnc(NC(=O)c2cccc3ccccc23)s1 | 3.82
37 | CCSc1nnc(NC(=O)c2ccccc2)s1 | 0.13
38 | O=C(CSC1=NCCN1)NC12CC3CC(CC(C3)C1)C2 | -6.99
39 | CCN(CC)S(=O)(=O)c1cc([N+](=O)[O-])ccc1N=Nc1c(O)[nH]c2ccccc12 | 0.25
40 | COc1cccc(/C=N/NC(=S)Nc2cccnc2)c1 | 3.92
41 | Cc1nnc(SCC(=O)N2CCC(Cc3ccccc3)CC2)n(N)c1=O | 7
42 | COc1ccc(C2Nc3ccccc3C(=O)N2NC(=O)c2ccccc2)cc1OC (stereo not given) | 2.58
43 | COc1cccc(NC(=O)CN(C)CC(=O)Nc2ccc(Cl)cc2[N+](=O)[O-])c1 | 7.39
44 | COCCNc1cc(C)nc2cc(-c3ccc(C)cc3)nn12 | -4.32
45 | Cc1cc(NCCCn2ccnc2)n2nc(-c3ccc(F)cc3)cc2n1 | -4.87
46 | Cc1cccc(-c2cc3nc(C)cc(NCCCN(C)C)n3n2)c1 | -0.01
47 | Cc1cc(NCCN2CCOCC2)n2nc(C)c(-c3ccc(Cl)cc3)c2n1 | 17.9
48 | Cc1cc(NCCCn2ccnc2)n2nc(C)c(-c3ccccc3)c2n1 | -2.71
49 | Cc1cccc(-c2cc3nc(C)cc(NCCCn4ccnc4)n3n2)c1 | 5.02
50 | CCC(=O)Nc1ccccc1C(=O)OCc1ccc(C(=O)c2ccccc2)cc1 | 27.4

Row | Compound | inhibition [%]
51 | Nn1c(SCC(=O)N2CCOCC2)nnc1C1CC1 | -3.01
52 | CCOC(=O)c1cc(N)cc([N+](=O)[O-])c1 | 5.48
53 | Cc1cccc(C)c1NC(=S)N1CCCN(C)CC1 | -1.16
54 | CCC(CC)C(=O)N1CCCC(c2nc(-c3cccs3)no2)C1 (stereo not given) | 10
55 | CC1(OC(=O)CCc2ccccc2)C(=O)C=C2C=C3CCCN3C=C2C1=O (stereo not given) | 6.27
56 | C/C(Cl)=C/Cn1c(SCC(C)C)nc2c1c(=O)[nH]c(=O)n2C | 3.03
57 | COc1cccc(NC(=O)N2CCOCC2)c1 | -7.85
58 | O=C(Oc1ccc(-c2cnc3ccccc3n2)cc1)c1cccc([N+](=O)[O-])c1 | 24
59 | O=C(Nc1cccc(-c2cnc3ccccc3n2)c1)c1ccco1 | -2.67
60 | O=C(Oc1ccc(-c2cnc3ccccc3n2)cc1)c1cc([N+](=O)[O-])ccc1Cl | 71.7
61 | O=C(Oc1ccc(-c2cnc3ccccc3n2)cc1)c1ccco1 | 7.39
62 | COc1ccc(OC)c(-c2cc(C(=O)Nc3c(C)nn(Cc4ccccc4C)c3C)no2)c1 | 72.8
63 | Cc1ccccc1NC(=O)CN1C(=S)NC(C)(C)CC1C (stereo not given) | 2.34
64 | CSc1nnnn1-c1ccc(Cl)cc1 | -2.8
65 | Cc1sc2ncnc(Sc3nnnn3-c3ccc(Cl)cc3)c2c1C | -0.98
66 | Cc1ccc(-n2cccc2C(=O)NS(=O)(=O)c2ccc(C)cc2)cc1 | -6.02
67 | CCc1ccc(OCC(=O)O/N=C(\N)c2ccccn2)cc1 | 8.77
68 | O=C(CSc1nc(-c2ccccc2)c(-c2ccccc2)[nH]1)NCC1CCCO1 (stereo not given) | -3.58
69 | N#CC1=C(S)N(c2ccccc2)C(c2ccc(-c3cccc(Cl)c3)o2)NC1=O (stereo not given) | 4.44
70 | N#CC1=C(S)N(c2ccccc2)C(c2ccc(-c3cc(Cl)ccc3Cl)o2)NC1=O (stereo not given) | 9.36
71 | C/C=C/c1ccc(OCCCCNCc2ccco2)c(OC)c1 | -4.41
72 | CCCN(CCC)C(=O)CC(c1ccccc1)c1ccc(C)cc1O (stereo not given) | 2.31
73 | CCN(CC(=O)NCCC1=CCCCC1)S(=O)(=O)c1ccccc1 | -1.16
74 | COc1cccc(N2CCN(C(=O)c3ccc4nc(N5CCCCC5)sc4c3)CC2)c1 | 5.19
75 | CCOC(=O)N1CCN(C(=O)c2ccc3nc(N4CCCCC4)sc3c2)CC1 | -6.19

Row | Compound | inhibition [%]
76 | CSCCNC(=O)c1cccc(Cl)c1 | 3.62
77 | Cn1c(=O)c2c(nc(CN3CCOCC3)n2CC(=O)c2ccccc2)n(C)c1=O | -10.9
78 | CN1CCN(c2ncnc3c2c(-c2ccccc2)cn3-c2ccc(F)cc2)CC1 | 5.53
79 | Cc1scc(C(=O)N/N=C/c2ccc(OCC(C)C)cc2)c1C | 6.9
80 | Cc1ccc(-c2cc(-c3ccc(C)cc3)[n+](C)o2)cc1 | -0.95
81 | COc1ccc(/C=C/c2ccncc2)cc1 | -1.37
82 | COc1cccc(NC(=O)Cn2c(CCC(=O)O)ccc2-c2cccs2)c1 | -0.82
83 | Cc1ccccc1NC(=O)c1ccc(CSc2ncccn2)cc1 | 5.28
84 | CCn1cc(CNC(=O)c2cccc([N+](=O)[O-])c2)cn1 | -9.32
85 | CCn1cc(CNC(=O)c2ccc(C)s2)cn1 | -1.4
86 | CS(=O)(=O)c1ccc(C(=O)NCc2ccc(F)cc2)cc1 | -6.92
87 | O=C(NCc1ccc(F)cc1)c1ccc(N2CCc3ccccc32)c([N+](=O)[O-])c1 | 13.9
88 | CCOc1ccc(NC(=O)N2CCN(S(C)(=O)=O)CC2)cc1 | -3.68
89 | COc1ccc(-n2cnc3c(sc4nccc(N(C)C)c43)c2=O)cc1 | 10.5
90 | CN(C)c1ccc(C=C2C(=O)OC(C)(C)OC2=O)cc1 | -0.63
91 | COc1ccc(C=C2C(=O)OC(C)(C)OC2=O)cc1OC | -16.1
92 | COC(=O)CN(c1ccccc1)S(=O)(=O)c1cc(Br)ccc1OC | 5.26
93 | CCOC(=O)Cc1csc(NC(=O)c2ccc(C)cc2)n1 | -1.68
94 | CCOC(=O)Cc1csc(NC(=O)c2cc3c(s2)CCCC3)n1 | 6.6
95 | CCOC(=O)Nc1ccc(C(=O)/C=C/c2ccccc2)cc1 | 10.2
96 | COc1ccccc1/C=C/C(=O)c1ccc(NC(C)=O)cc1 | 94.1
97 | Cc1ccc(/C=C/C(=O)c2ccc(O)cc2)cc1 | 11.5
98 | CCOc1ccc(C(=O)/C=C/c2ccc(SC)cc2)cc1 | -1.12
99 | CSc1ccc(/C=C/C(=O)Nc2ccccc2)cc1 | 33.9
100 | CSc1ccc(/C=C/C(=O)c2ccc(NC(=O)C(C)C)cc2)cc1 | 75.2
